“And” between values parts separate entries of the source, which are not always exact repeats. Equal entries are not always repeated. The panel holds about 83,000 compounds, 20% with a hit somewhere; the sample as a whole holds those more often.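 Activity criterion: percent growth below 10, measured after cells in 96-well plates were exposed to a single compound concentration for 48 hours.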 Unmarked numbers belong to inactive results. The source made the active and inactive calls.
test system: HL-60(TB) leukemia; experiment: NCI-60 one-dose screen, 48 h (100 = growth as untreated, 0 = no growth, -100 = all killed); settings: 10 µM unless noted

Compound | growth
CN1C(=O)N(C)C2Nn3c(s/c(=C\c4ccc(C(F)(F)F)cc4)c3=O)=NC21 (centres undefined) | 98.9%
CC1=CC(C)(C)NC(=S)N1c1ccc(Cl)cc1 | 94.7% and 97.6%
O=C1N=NC2=C1c1c3ccccc3c(O)n1CC2 | 105%
O=C1/C(=C/c2ccccc2[N+](=O)[O-])Oc2ccc(O)c(O)c21 | 4.39% (active)
O=[N+]([O-])c1ccc(N/N=C(/C(=N/Nc2ccc([N+](=O)[O-])cc2)c2ccccc2)c2ccccc2)cc1 | 117%
Fc1ccc(Nc2nc3nonc3nc2Nc2ccc(I)cc2)cc1 | -46.3% (active)
COc1ccc(C(=O)c2cc3c(N)c(C(=O)Nc4cccc(Cl)c4C)sc3nc2C)cc1 | -60.6% (active)
OCCN1CCN(CCCN2c3ccccc3Sc3ccc(Cl)cc32)CC1 | 85.8% and 73.9%
COc1ccc(CN2c3ccccc3Sc3ccccc32)cc1O | 21.1%
O=C(CNc1nnc(-c2cccnc2SCc2ccccc2)s1)Nc1nc(Cl)cc(Cl)n1 | 96.2%
CCN(CC)c1ccc(/C=C/C(=O)c2ccc(Nc3nc(Nc4ccccc4)nc(Nc4ccccc4)n3)cc2)cc1 | 45.6%
CCCCOC1NC(=O)NC(=O)C1(F)C(=O)OCC (centres undefined) | 63.5%
CC(=O)Oc1c(Cl)c(Cl)c(Cl)c(Cl)c1Cl | 82.2%
Cc1nc2sc(C(=O)Nc3cccc(Cl)c3C)c(N)c2cc1C(=O)c1ccccc1 | 5.28% (active)

— PubChem BioAssay (NCI)
